Test [1] has as its target Cytochrome P450 3A4 (Homo sapiens) (UniProt P08684). Briefly: qHTS Assay for Inhibitors and Substrates of Cytochrome P450 3A4 (AID 884). For activity change, negative = inhibition: % is set by controls: 0 for no effect and ±100 for the full control effect. Note: nearly all actives have a fitted effect of over 50% in size. Note: potency is the fitted concentration of half-maximal effect. The gist of the method: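 20 nM human CYP3A4 with 25 uM Luciferin-PPXE (at KM) in 200 mM KPO4, preincubated 10 min with compound; NADPH regeneration started a 60 min RT reaction. Luciferin detected by luminescence, normalized to 57 uM ketoconazole as full inhibition.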
In general terms: qHTS replaces the single test concentration by a dilution series.

The nature of test [2]: Confirmation and Secondary Assay for Modulators of Hemoglobin Beta Chain Splicing at IVS2 654 locus (AID 910).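 Note: HeLa cells stably carrying EGFP split by mutant beta-globin IVS2-654 intron; per-well total GFP intensity by laser scanning cytometry after 2-day treatment; % of control where 0% means no effect.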 The gist of the method:
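Readout: per-well total peak green fluorescence (488 nm ex, 500–520 nm em) from objects 5–250 µm, reflecting correct splicing of an EGFP-654 reporter. Compounds were applied for 2 days at 37 °C to overnight-plated HeLa EGFP-654 cells; controls were DMSO and 500 nM IVS2-654 PNA.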

Test [3] is described as follows: Confirmation and Secondary Assay for Modulators of Hemoglobin Beta Chain Splicing at IVS2 705 locus (AID 930).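 Note: HeLa cells stably expressing the EGFP-705 splicing reporter; GFP fluorescence per well restored by corrected splicing of the IVS2-705 intron in EGFP; % of control where 0% means no effect.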 The essentials:
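HeLa EGFP-705 reporter; 500 cells/well, o/n 37C 5% CO2; cpd 2 d; 488 ex/500-520 em laser scan; total peak GFP intensity/well. Ref: 500 nM […] antisense PNA.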

Test [4] can be described thus: qHTS Assay for Lipid Storage Modulators (AID 1519; calls by dose curve; for activity change, negative = inhibition: % is set by controls: 0 for no effect and ±100 for the full control effect). To be noted: Drosophila S3 cells, BODIPY lipid droplet/cell ratio, laser cytometry, cells loaded with oleic acid; for activity change, negative = inhibition: at 57.5 µM (top of the series). The gist of the method:
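Cells seeded at 5,000 per well were treated with compounds over a concentration series and loaded with oleic acid (400 uM, as added). Lipid droplet fluorescence (488 nm excitation, 500-530 nm channel) was read by laser-scanning cytometry and normalized to 20 uM Triacsin C.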

The target of test [5] is Ubiquitin carboxyl-terminal hydrolase 1 (Homo sapiens) (UniProt O94782). The test can be described thus: Inhibitors of USP1/UAF1: Pilot qHTS (AID 504865).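 Note: rhodamine fluorescence freed from ubiquitin-rhodamine substrate followed over time; top concentration of the series differs between compounds; % is set by controls: 0 for no effect and ±100 for the full control effect; nearly all actives have a fitted effect of over 35% in size.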 The essentials: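 In 50mM HEPES pH 7.8 containing 0.5mM EDTA, 1mM TCEP, 0.1 mg/ml BSA and 0.01% Tween-20, 1nM USP1/UAF1 is exposed to compound for 15 min, then Ub-Rho (150nM final) is added and fluorescence is read over time.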

Test [6] deals with Cytochrome P450 3A4 (Homo sapiens) (UniProt P08684). The test can be described thus: qHTS Assay for Activators of Cytochrome P450 3A4 (AID 885). Note: nearly all actives have a fitted effect of over 65% in size. The essentials: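 Steps: enzyme/substrate mix dispensed; compound added, 10 min RT; NADPH regeneration solution added, 60 min RT; luciferin detection buffer stops reaction; 20 min later luminescence measured.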
Where [7] appears, read: measured here: cell count channel max response.
Where [8] appears, read: measured here: lipid channel max response.

Records with an inconclusive call do not appear. The source made the active and inactive calls. Unless noted, calls come from the whole dose curve; as a rule, active = well fitted curve in the direction sought with a large enough effect; inconclusive = small, poorly fitted or top-dose-only effect, or another doubt; inactive = no such curve, though single readings can be large; an effect the other way counts as inactive or inconclusive.

Ubiquitin carboxyl-terminal hydrolase 1 (Homo sapiens), sequence (O94782 whole entry, looked up): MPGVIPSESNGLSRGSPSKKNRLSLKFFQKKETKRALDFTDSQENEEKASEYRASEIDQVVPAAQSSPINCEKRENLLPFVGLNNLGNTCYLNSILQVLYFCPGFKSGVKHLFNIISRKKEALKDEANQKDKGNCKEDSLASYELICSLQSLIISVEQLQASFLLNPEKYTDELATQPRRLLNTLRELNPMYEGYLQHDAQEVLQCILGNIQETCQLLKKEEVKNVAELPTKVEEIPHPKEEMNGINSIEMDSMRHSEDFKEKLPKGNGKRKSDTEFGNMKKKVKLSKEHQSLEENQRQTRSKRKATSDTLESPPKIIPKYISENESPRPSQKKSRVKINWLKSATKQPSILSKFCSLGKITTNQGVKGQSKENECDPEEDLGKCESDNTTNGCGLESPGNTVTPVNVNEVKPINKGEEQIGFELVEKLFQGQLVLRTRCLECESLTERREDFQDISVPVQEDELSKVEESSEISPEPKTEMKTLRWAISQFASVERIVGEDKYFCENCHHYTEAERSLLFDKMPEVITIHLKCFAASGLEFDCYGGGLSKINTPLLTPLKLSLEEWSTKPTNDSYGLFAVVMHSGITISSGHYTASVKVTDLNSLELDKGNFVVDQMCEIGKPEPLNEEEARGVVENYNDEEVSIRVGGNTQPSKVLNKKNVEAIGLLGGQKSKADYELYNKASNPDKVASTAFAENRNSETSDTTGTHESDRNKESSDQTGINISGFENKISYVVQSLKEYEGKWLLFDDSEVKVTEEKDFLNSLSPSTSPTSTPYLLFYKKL
Cytochrome P450 3A4 (Homo sapiens), sequence (P08684 whole entry, looked up): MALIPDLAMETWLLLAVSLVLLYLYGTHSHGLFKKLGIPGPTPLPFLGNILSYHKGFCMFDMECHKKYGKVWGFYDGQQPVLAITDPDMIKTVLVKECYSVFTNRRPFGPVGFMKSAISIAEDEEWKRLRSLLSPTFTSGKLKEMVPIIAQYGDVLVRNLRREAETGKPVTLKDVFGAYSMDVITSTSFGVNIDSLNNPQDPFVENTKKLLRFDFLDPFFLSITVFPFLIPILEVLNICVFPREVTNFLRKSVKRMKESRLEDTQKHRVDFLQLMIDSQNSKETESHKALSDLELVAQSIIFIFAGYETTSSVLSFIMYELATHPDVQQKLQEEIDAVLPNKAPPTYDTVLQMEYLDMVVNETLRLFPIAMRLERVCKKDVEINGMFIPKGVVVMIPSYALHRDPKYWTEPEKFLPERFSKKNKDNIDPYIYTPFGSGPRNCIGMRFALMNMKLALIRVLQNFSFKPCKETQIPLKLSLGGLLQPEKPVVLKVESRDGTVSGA

`COC(=O)COc1ccc(Cl)cc1Cl`: the Potency entry in test [1], in test [2], in test [3] and in test [5] was “inactive” in each case. Besides, the activity change, negative = inhibition in test [4] was 8.24% (inactive). Also, the max response came to 0.885% in test [4] (setting [7]) and 8.23% in test [4] (setting [8]).
For the compound `CC1CC[C@]2(NC1)OC1CC3C4CC=C5CC(O)CC[C@@]5(C)C4CC[C@]3(C)C1C2C` (stereo not given in full), the Potency result in test [1], in test [2], in test [3] and in test [5] was “inactive” each time. The activity change, negative = inhibition in test [4] is 2.46% (inactive). Further, the results for the max response in test [4] (setting [7]) and in test [4] (setting [8]) were 14.9% and 22.2%, respectively.
Take `CC(=O)C1CCC2C3CCC4CC(O)CCC4(C)C3CC(O)C12C` (stereo not given): the Potency result in test [1], in test [2], in test [3] and in test [5] was “inactive” each time. The activity change, negative = inhibition in test [4] was -2.59% (inactive). Also, the max response stood at 3.25% in test [4] (setting [7]) and 2.61% in test [4] (setting [8]).
Turning to `CC(=O)C1CC[C@H]2C3CC[C@@H]4CC(O)CC[C@@]4(C)C3CC[C@]12C` (stereo not given in full), the Potency result in test [1], in test [2], in test [3] and in test [5] was “inactive” throughout. Further, the activity change, negative = inhibition in test [4] is 12.3% (inactive). The max response in test [4] (setting [7]) was found to be 9.69%; in test [4] (setting [8]), 25.9%.
For `C[C@@]12CCC3C(CC[C@@H]4CC(O)CC[C@@]34C)C1CCC2O` (stereo not given in full), the Potency result in test [1], in test [2], in test [3] and in test [5] was “inactive” each time. Besides, the activity change, negative = inhibition in test [4] is 5.33% (inactive). The figures for the max response in test [4] (setting [7]) and in test [4] (setting [8]) were 18.2% and 26%, respectively.
On to `CNC1[C@@H](O)C(OC2C(N)C[C@H](N)[C@@H](O[C@@H]3OC(C(C)O)C(O)C(O)C3N)C2O)OC[C@]1(C)O` (stereo not given in full), for which the Potency result in test [6], in test [2], in test [3] and in test [5] was “inactive” each time. In addition, the activity change, negative = inhibition in test [4] was 8.52% (inactive). The results for the max response in test [4] (setting [7]) and in test [4] (setting [8]) were 15% and 24.5%, respectively.
For `COc1c2c(cc3c1OCO3)C13C=CC(OC)CC1N(C2)CC3O` (stereo not given), the Potency entry in test [6], in test [2], in test [3] and in test [5] was “inactive” each time. Further, the activity change, negative = inhibition in test [4] was 11.5% (inactive). Besides, the results for the max response in test [4] (setting [7]) and in test [4] (setting [8]) were 12.8% and 26.7%, respectively.
In the case of `COc1cc(OC)c2c(c1)OC(c1ccc(OC)c(OC)c1)C(O)C2` (stereo not given), the Potency entry in test [2], in test [3] and in test [5] was “inactive” each time. The activity change, negative = inhibition in test [4] was 10.8% (inactive). For the same compound, the max response is 10.1% in test [4] (setting [7]) and 29.4% in test [4] (setting [8]).
As for `CC1O[C@@H](OC2CC(O)[C@@]3(CO)C4C(O)C[C@@]5(C)C(C6=CC(=O)OC6)CC[C@]5(O)C4CC[C@]3(O)C2)C(O)C(O)C1O` (stereo not given in full), the Potency entry in test [2], in test [3] and in test [5] was “inactive” each time. Moreover, in test [4], the activity change, negative = inhibition was 3.6% (inactive). For the same compound, the max response in test [4] (setting [7]) worked out at 6.17%; in test [4] (setting [8]), 13.6%.
`CC(=O)OC1C2C(OC(=O)Cc3ccccc3)C(C)CC2(OC(C)=O)C(=O)/C(C)=C/C2C(CC[C@@]13CO3)C2(C)C` (stereo not given in full): the Potency result in test [6], in test [2], in test [3] and in test [5] was “inactive” each time. The activity change, negative = inhibition in test [4] was -0.982% (inactive). Moreover, the max response in test [4] (setting [7]) is -2.07%; in test [4] (setting [8]), -2.51%.
With `CCN1C[C@@]2(C)CC[C@@H](OC)[C@@]34C2C(O)[C@@]2(OCO[C@]25CC(OC)C2C[C@@]3(O)C5C2O)C14` (stereo not given in full), the Potency entry in test [6], in test [2], in test [3] and in test [5] was “inactive” throughout. In addition, the activity change, negative = inhibition in test [4] was 2.86% (inactive). For the same compound, the max response came to 1.33% in test [4] (setting [7]) and 4.66% in test [4] (setting [8]).
For `CCC(C)C(=O)OC1C(O)C2C(CN3CC(C)CCC3[C@]2(C)O)C2C[C@]34O[C@@]5(O)C(OC(=O)C(C)(O)CC)CCC3(C)C5C(OC(C)=O)C(OC(C)=O)C4[C@@]21O` (stereo not given in full), the Potency result in test [1], in test [2], in test [3] and in test [5] was “inactive” in each case. The activity change, negative = inhibition in test [4] is 3.69% (inactive). In addition, the max response stood at 17.1% in test [4] (setting [7]) and 25.4% in test [4] (setting [8]).
Regarding `CC1=C2C3OC(=O)C(C)C3CC[C@@]2(C)C=CC1=O` (stereo not given in full), the Potency entry in test [6], in test [2], in test [3] and in test [5] was “inactive” each time. Moreover, the activity change, negative = inhibition in test [4] is 1.14% (inactive). The max response in test [4] (setting [7]) worked out at 15.1%; in test [4] (setting [8]) it was 16.8%.
With `Nc1ncn[nH]1`, the Potency entry in test [6], in test [2], in test [3] and in test [5] was “inactive” each time. The activity change, negative = inhibition in test [4] is 11.2% (inactive). Further, the max response in test [4] (setting [7]) is 9.75%; in test [4] (setting [8]), 23.5%.
Consider `CNC(Cc1c[nH]c2ccccc12)C(=O)O` (stereo not given), for which the Potency entry in test [1], in test [2], in test [3] and in test [5] was “inactive” throughout. Further, the activity change, negative = inhibition in test [4] is 4.43% (inactive). In addition, the values for the max response in test [4] (setting [7]) and in test [4] (setting [8]) were 11.7% and 20.5%, respectively.
For the compound `C[C@@]12CCC(O)C[C@H]1CCC1C2CC[C@]2(C)C(=O)CCC12` (stereo not given in full), the Potency result in test [6], in test [2], in test [3] and in test [5] was “inactive” in each case. The activity change, negative = inhibition in test [4] is 1.65% (inactive). The max response amounted to 7% in test [4] (setting [7]) and 9.46% in test [4] (setting [8]).
Consider `FC(F)(F)c1cccc(N2CCNCC2)c1`, for which the Potency entry in test [1], in test [2], in test [3] and in test [5] was “inactive” in each case. In test [4], the activity change, negative = inhibition is 4.68% (inactive). Besides, the max response in test [4] (setting [7]) was -7.45%; in test [4] (setting [8]), -3.82%.
For `CN1CCCCC1c1ccc(-c2cccnc2)nc1` (stereo not given), the Potency entry in test [6], in test [2], in test [3] and in test [5] was “inactive” throughout. Besides, in test [4], the activity change, negative = inhibition is 6.38% (inactive). The max response is 12.4% in test [4] (setting [7]) and 21.9% in test [4] (setting [8]).
In the case of `CC1CC(O)[C@]2(O)[C@]13CC(=O)OC[C@@]2(C)[C@@](C)(O)C(=O)C3` (stereo not given in full), the Potency entry in test [6], in test [2], in test [3] and in test [5] was “inactive” in each case. The activity change, negative = inhibition in test [4] was 1.46% (inactive). Also, the max response in test [4] (setting [7]) was 13.4%; in test [4] (setting [8]), 16.3%.
Take `CC(=O)OC1CC[C@]2(C)C(CCC3C2CC[C@]2(C)C(C4=CC(=O)OC4)C(OC(C)=O)CC32O)C1` (stereo not given in full): the Potency entry in test [1], in test [2], in test [3] and in test [5] was “inactive” throughout. For the same compound, the activity change, negative = inhibition in test [4] was 6.45% (inactive). Besides, the max response came out at 1.24% in test [4] (setting [7]) and 14.6% in test [4] (setting [8]).
Regarding `CC1=C2CCC3C4CCC(=O)[C@@]4(C)CCC3[C@]2(C)CCC1=O` (stereo not given in full), the Potency in test [1] was 5.01 µM (active). Moreover, the Potency entry in test [2], in test [3] and in test [5] was “inactive” throughout. Further, the activity change, negative = inhibition in test [4] is 7.19% (inactive). Also, the max response is 5.35% in test [4] (setting [7]) and 8.56% in test [4] (setting [8]).
As to `CC1(C)C(O)CC(O)[C@]2(C)C1CC(O)[C@]1(C)C2CC[C@@]2(C)C(c3ccoc3)CC3OC312` (stereo not given in full), the Potency entry in test [6], in test [2], in test [3] and in test [5] was “inactive” throughout. Moreover, the activity change, negative = inhibition in test [4] was -10.5% (inactive). Moreover, the max response in test [4] (setting [7]) is -11.5%; in test [4] (setting [8]), -19.8%.
On to `CCC12C=CCN3CCC4(c5ccc(OC)cc5N(C)C4[C@@](O)(C(=O)OC)C1OC(C)=O)C32` (stereo not given in full), for which the Potency entry in test [6], in test [2], in test [3] and in test [5] was “inactive” throughout. For the same compound, the activity change, negative = inhibition in test [4] is 1.88% (inactive). Besides, the values for the max response in test [4] (setting [7]) and in test [4] (setting [8]) were 13.3% and 25%, respectively.
Turning to `CC1O[C@@H](OC2CC[C@@]3(C=O)C4CC[C@]5(C)C(C6=CC(=O)OC6)CC[C@@]5(O)C4CC[C@]3(O)C2)C(O)C(O)C1O` (stereo not given in full), the Potency result in test [2], in test [3] and in test [5] was “inactive” each time. For the same compound, in test [4], the activity change, negative = inhibition is 2.77% (inactive). Besides, the max response in test [4] (setting [7]) was -0.564%; in test [4] (setting [8]), 4.22%.

Values taken from PubChem BioAssay (NCATS).
